According to PubChem BioAssay (Tox21):
Records with an inconclusive call do not appear. A call without a number means that no potency is given here. Activity calls are given as the source filed them. Unless noted, the call rests on the fitted dose curve; in most records, active means well fitted curve in the direction sought with a large enough effect in the repeat runs; inconclusive means weak or mixed curves; inactive means no such curve, though single readings can be large; an effect the other way counts as inactive or inconclusive.

Columns and labels:
[1] = A CellTox Green Cytotoxicity Assay to monitor cytotoxicity in HepG2 cells - 24 hour (AID 1224878); further: nearly all actives have a fitted effect of over 45% in size
Outline: (§1)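 HepG2, 600 cells/well premixed w/ CellTox Green; 5 h settle, 37 C/5% CO2; pintool cpd add (DMSO); 37 C, 40 h; fluorescence read at 0, 8, 16, 24, 32, 40 h.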

[2] = A CellTox Green Cytotoxicity Assay to monitor cytotoxicity in HepG2 cells - 40 hour (AID 1224879); further: nearly all actives have a fitted effect of over 40% in size
Outline: as §1

[3] = qHTS RealTime-Glo MT Cell Viability Assay in HEK293 cells - 0 hour (AID 1224880); further: top concentration of the series differs between compounds; nearly all actives have a fitted effect of over 45% in size
Outline: (§2)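 Luminescence readout at each listed time point; HEK293, 600 cells/well, RealTime-Glo MT reagent added with cells; compounds pinned (23 nL in DMSO) after 5 h at 37 C; continuous culture at 37 C.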

[4] = A CellTox Green Cytotoxicity Assay to monitor cytotoxicity in HEK293 cells - 32 hour (AID 1224881); further: nearly all actives have a fitted effect of over 40% in size
Outline: (§3)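 Read-out: fluorescence of a cell-impermeant cyanine dye staining DNA of dead cells, proportional to cytotoxicity. HEK293, 600 cells/well with reagent, compound (23 nL DMSO) added after 5 h; reads at 0, 8, 16, 24, 32, 40 h.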

[5] = A CellTox Green Cytotoxicity Assay to monitor cytotoxicity in HepG2 cells - 0 hour (AID 1224882); further: nearly all actives have a fitted effect of over 35% in size
Outline: as §1

[6] = A CellTox Green Cytotoxicity Assay to monitor cytotoxicity in HepG2 cells - 32 hour (AID 1224883); further: nearly all actives have a fitted effect of over 50% in size
Outline: as §1

[7] = A CellTox Green Cytotoxicity Assay to monitor cytotoxicity in HEK293 cells - 8 hour (AID 1224884); further: nearly all actives have a fitted effect of over 35% in size
Outline: as §3

[8] = qHTS RealTime-Glo MT Cell Viability Assay in HepG2 cells - 16 hour (AID 1224885); further: nearly all actives have a fitted effect of over 50% in size
Outline: (§4)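 Viability was tracked continuously by NanoLuc luminescence from prosubstrate reduced by living HepG2 cells, at successive time points over 40 h of compound exposure. Cells with reagent were preincubated 5 h at 37 °C before compound addition.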

[9] = qHTS RealTime-Glo MT Cell Viability Assay in HEK293 cells - 24 hour (AID 1224886); further: top concentration of the series differs between compounds; nearly all actives have a fitted effect of over 50% in size
Outline: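 Viability tracked continuously by luminescence as live cells reduce a prosubstrate for NanoLuc; HEK293 cells preincubated 5 h, compound-treated at 37 C, and read at 0, 8, 16, 24, 32 and 40 h.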

[10] = qHTS RealTime-Glo MT Cell Viability Assay in HEK293 cells - 8 hour (AID 1224887); further: top concentration of the series differs between compounds; nearly all actives have a fitted effect of over 50% in size
Outline: as §2

[11] = A CellTox Green Cytotoxicity Assay to monitor cytotoxicity in HEK293 cells - 16 hour (AID 1224888); further: nearly all actives have a fitted effect of over 35% in size
Outline: as §3

[12] = qHTS RealTime-Glo MT Cell Viability Assay in HepG2 cells - 0 hour (AID 1224889); further: nearly all actives have a fitted effect of over 50% in size
Outline: as §4

[13] = A CellTox Green Cytotoxicity Assay to monitor cytotoxicity in HepG2 cells - 8 hour (AID 1224890); further: nearly all actives have a fitted effect of over 45% in size
Outline: as §1

[14] = qHTS assay to identify small molecule antagonists of the estrogen receptor alpha (ER-alpha) signaling pathway using the BG1 cell line in the presence of 0.1 nM 17-beta-estradiol - cell viability counter screen (AID 1259241); further: nearly all actives have a fitted effect of over 40% in size
Outline: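 Live-cell protease activity (CellTiter-Fluor fluorescence, 30 min) was read in the same wells after VM7Luc4E2 cells had been exposed to compounds with 0.1 nM 17beta-estradiol for 22 hr at 37C.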

[15] = qHTS assay to identify small molecule antagonists of the androgen receptor (AR) signaling pathway using the MDA cell line in the presence of 0.5 nM R1881 - cell viability counter screen (AID 1259242); further: nearly all actives have a fitted effect of over 45% in size
Outline: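 Live-cell protease fluorescence, CellTiter-Fluor, 30 min at 37C. Cells: MDA-kb2, 3,000/well, preincubated 5 hr. Compounds plus 0.5 nM R1881 final, 16 hr, 37C, 0% CO2.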

[16] = target: Androgen receptor (Homo sapiens) (UniProt P10275); assay: qHTS assay to identify small molecule antagonists of the androgen receptor (AR) signaling pathway using the MDA cell line in the presence of 0.5 nM R1881 (AID 1259243); further: nearly all actives have a fitted effect of over 50% in size
Outline: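 MDA-kb2, MMTV-luc (AR/GR elements); 3,000 cells/well; cpd + 0.5 nM R1881 final; 16 hr 37C, 0% CO2; ONE-Glo 30 min RT; luminescence.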

[17] = target: Estrogen receptor (Homo sapiens) (UniProt P03372); assay: qHTS assay to identify small molecule antagonists of the estrogen receptor alpha (ER-alpha) signaling pathway using the BG1 cell line in the presence of 0.1 nM 17-beta-estradiol (AID 1259244); further: nearly all actives have a fitted effect of over 50% in size
Outline: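 Luminescence after ONE-Glo (30 min, room temperature) measured ERE-luciferase activity in VM7Luc4E2 cells treated 22 h with compound and 0.1 nM final 17beta-estradiol as stimulator.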

[18] = qHTS assay to identify small molecule HDAC inhibitors (AID 1259364); further: potency means the concentration at half of the fitted maximal effect
Outline: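 HCT-116 (wild type), 1,500 cells/well, overnight; compound 2 hr 37C 5% CO2; HDAC-Glo I/II reagent 30 min RT; luminescence readout.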

[19] = qHTS assay to identify small molecule HDAC inhibitors - cell viability counter screen (AID 1259365)
Outline: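 HCT-116 (wild type), 1,500 cells/well, overnight 37C/5% CO2; compound in DMSO 2hr; CellTiter-Glo 30min RT; luminescence read.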

[20] = qHTS assay to identify small molecule phospholipidosis (PLD) inducers (AID 1259344; active means well fitted curve in the direction sought with a large enough effect; an effect the other way counts as inactive or inconclusive)
Outline: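 After 4 h attachment on collagen I, HepG2 cells were dosed with compound alongside LipidTOX Red, kept 24 h at 37 C, fixed, and imaged for lamellar phospholipid pits.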

Chain of Androgen receptor (Homo sapiens) (P10275 whole entry, looked up): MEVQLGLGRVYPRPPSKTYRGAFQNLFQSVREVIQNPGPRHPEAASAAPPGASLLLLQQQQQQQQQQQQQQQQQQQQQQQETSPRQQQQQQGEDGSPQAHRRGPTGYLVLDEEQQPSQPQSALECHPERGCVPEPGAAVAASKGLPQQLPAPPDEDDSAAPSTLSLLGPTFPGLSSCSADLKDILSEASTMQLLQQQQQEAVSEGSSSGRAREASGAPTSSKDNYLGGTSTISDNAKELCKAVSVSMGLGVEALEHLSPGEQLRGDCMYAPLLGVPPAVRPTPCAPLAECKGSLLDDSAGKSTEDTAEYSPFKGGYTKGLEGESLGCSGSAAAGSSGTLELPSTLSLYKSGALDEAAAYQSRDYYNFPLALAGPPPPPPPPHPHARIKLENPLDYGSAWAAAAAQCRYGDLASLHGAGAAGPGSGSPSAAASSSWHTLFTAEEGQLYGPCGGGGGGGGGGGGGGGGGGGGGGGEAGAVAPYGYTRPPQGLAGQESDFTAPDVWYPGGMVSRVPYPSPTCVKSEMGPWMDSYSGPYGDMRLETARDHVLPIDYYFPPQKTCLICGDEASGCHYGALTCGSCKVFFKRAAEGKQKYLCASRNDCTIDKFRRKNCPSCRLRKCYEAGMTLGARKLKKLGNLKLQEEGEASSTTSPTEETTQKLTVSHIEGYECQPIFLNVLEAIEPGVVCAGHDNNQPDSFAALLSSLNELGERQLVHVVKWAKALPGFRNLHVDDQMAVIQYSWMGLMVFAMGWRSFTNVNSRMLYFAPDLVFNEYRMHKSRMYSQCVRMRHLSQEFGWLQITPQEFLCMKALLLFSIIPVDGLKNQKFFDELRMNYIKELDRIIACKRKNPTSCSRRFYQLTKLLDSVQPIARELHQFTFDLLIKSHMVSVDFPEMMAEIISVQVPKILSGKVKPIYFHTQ
Chain of Estrogen receptor (Homo sapiens) (P03372 whole entry, looked up): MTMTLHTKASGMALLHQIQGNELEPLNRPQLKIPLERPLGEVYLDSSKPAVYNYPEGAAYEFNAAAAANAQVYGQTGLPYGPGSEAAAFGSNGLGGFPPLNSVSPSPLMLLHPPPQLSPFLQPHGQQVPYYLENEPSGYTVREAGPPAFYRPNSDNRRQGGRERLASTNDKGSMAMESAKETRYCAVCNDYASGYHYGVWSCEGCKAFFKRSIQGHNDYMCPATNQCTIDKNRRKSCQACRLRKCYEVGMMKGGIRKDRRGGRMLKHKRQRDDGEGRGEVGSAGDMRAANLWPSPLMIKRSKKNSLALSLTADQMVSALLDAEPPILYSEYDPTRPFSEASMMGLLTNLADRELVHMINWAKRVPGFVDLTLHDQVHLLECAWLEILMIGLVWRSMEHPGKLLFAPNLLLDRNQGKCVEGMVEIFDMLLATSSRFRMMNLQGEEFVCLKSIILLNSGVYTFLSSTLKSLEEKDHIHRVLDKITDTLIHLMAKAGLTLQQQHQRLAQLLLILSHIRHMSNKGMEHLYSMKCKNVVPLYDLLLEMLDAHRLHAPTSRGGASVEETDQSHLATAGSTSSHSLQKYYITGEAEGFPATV

Row | SMILES | Potency [1] | Potency [2] | Potency [3] | Potency [4] | Potency [5] | Potency [6] | Potency [7] | outcome [8] | outcome [9] | outcome [10] | Potency [11] | Potency [12] | Potency [13] | outcome [14] | outcome [15] | Potency [16] | outcome [17] | Potency [18] | outcome [19] | Potency [20]
1 | Nc1cc(S(=O)(=O)O)ccc1O | inactive | inactive | inactive | inactive | inactive | inactive | inactive | inactive | inactive | inactive | inactive | inactive | inactive | inactive | inactive | inactive | inactive | inactive | inactive | 
2 | C[n+]1ccccc1/C=N/O | inactive | inactive | inactive | inactive | inactive | inactive | inactive | inactive | inactive | inactive | inactive | inactive | inactive | inactive | inactive |  | inactive | inactive | inactive | inactive
3 | CC(=O)Nc1ccc(OCCOCCOc2ccc(NC(C)=O)cc2)cc1 | inactive | inactive | inactive | inactive | inactive | inactive | inactive | inactive | inactive | inactive | inactive | inactive | inactive | inactive | inactive |  |  | inactive | inactive | inactive
4 | CC(=O)SCC(CC(=O)c1ccc(C)cc1)C(=O)O (stereo unspecified) | inactive | inactive | inactive | inactive | inactive | inactive | inactive | inactive | inactive | inactive | inactive | inactive | inactive | inactive | inactive |  |  | inactive | inactive | inactive
5 | C=CCCCCCCCCOC(C)=O | inactive | inactive | inactive | inactive | inactive | inactive | inactive | inactive | inactive | inactive | inactive | inactive | inactive | inactive | inactive |  | inactive | inactive | inactive | 
6 | CCC(C)c1nccnc1OC (stereo unspecified) | inactive | inactive | inactive | inactive | inactive | inactive | inactive | inactive | inactive | inactive | inactive | inactive | inactive | inactive | inactive |  | inactive |  | inactive | 
7 | CC(C)(O)c1ccc(C(C)(C)O)cc1 | inactive | inactive | inactive | inactive | inactive | inactive | inactive | inactive | inactive | inactive | inactive | inactive | inactive | inactive | inactive |  | inactive |  | inactive | 
8 | CN(C)CCc1c[nH]c2ccc(CS(=O)(=O)N3CCCC3)cc12 | inactive | inactive | inactive | inactive | inactive | inactive | inactive | inactive | inactive | inactive | inactive | inactive | inactive | inactive | inactive |  |  | inactive | inactive | inactive
9 | CC(=O)OC1CCC(C(C)(C)C)CC1 (stereo unspecified) | inactive | inactive | inactive | inactive | inactive | inactive | inactive | inactive | inactive | inactive | inactive | inactive | inactive | inactive | inactive | inactive | inactive | inactive | inactive | 
10 | Cc1ccc(OC(=O)CC(C)C)cc1 | inactive | inactive | inactive | inactive | inactive | inactive | inactive | inactive | inactive | inactive | inactive | inactive | inactive | inactive | inactive |  | inactive | inactive | inactive | 
11 | CN1C(CCl)Nc2cc(Cl)c(S(N)(=O)=O)cc2S1(=O)=O (stereo unspecified) | inactive | inactive | inactive | inactive | inactive | inactive | inactive | inactive | inactive | inactive | inactive | inactive | inactive | inactive | inactive |  | inactive | inactive | inactive | inactive
12 | O=C(O)COc1ccc2ccccc2c1 | inactive | inactive | inactive | inactive | inactive | inactive | inactive | inactive | inactive | inactive | inactive | inactive | inactive | inactive | inactive |  | inactive | inactive | inactive | 
13 | O=C(O)P(=O)(O)O | inactive | inactive | inactive | inactive | inactive | inactive | inactive | inactive | inactive | inactive | inactive | inactive | inactive | inactive | inactive |  |  | inactive | inactive | inactive
14 | C/C(=N\O)c1ccc(OCC(=O)N2CCCCC2)cc1 | inactive | inactive | inactive | inactive | inactive | inactive | inactive | inactive | inactive | inactive | inactive | inactive | inactive | inactive | inactive | inactive | inactive | 8.41 µM (active) | inactive | inactive
